About 83,000 compounds went through this panel and 20% of them were active in at least one assay; those are over-represented in the sample as a whole.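 Single-dose data. Exposure time 48 hours. Values below 10 considered active.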 A number with no mark means an inactive call. Active and inactive are the calls of the source.
Experiments:
Assay in all cases: NCI-60 one-dose screen, 48 h (100 = growth as untreated, 0 = no growth, -100 = all killed)
Conditions in all cases: 10 µM unless noted
HCT-15 colon = system: HCT-15 colon
HT29 colon = system: HT29 colon
SNB-75 CNS = system: SNB-75 CNS
SNB-19 CNS = system: SNB-19 CNS
U251 CNS = system: U251 CNS
PC-3 prostate = system: PC-3 prostate
SK-MEL-5 melanoma = system: SK-MEL-5 melanoma
UACC-62 melanoma = system: UACC-62 melanoma
LOX IMVI melanoma = system: LOX IMVI melanoma
SK-MEL-28 melanoma = system: SK-MEL-28 melanoma
SK-MEL-2 melanoma = system: SK-MEL-2 melanoma
EKVX NSCLC = system: EKVX NSCLC
SN12C renal = system: SN12C renal
UO-31 renal = system: UO-31 renal
TK-10 renal = system: TK-10 renal
ACHN renal = system: ACHN renal
CAKI-1 renal = system: CAKI-1 renal
CCRF-CEM leukemia = system: CCRF-CEM leukemia
MOLT-4 leukemia = system: MOLT-4 leukemia
A498 renal = system: A498 renal

SMILES | growth (HCT-15 colon) | growth (HT29 colon) | growth (SNB-75 CNS) | growth (SNB-19 CNS) | growth (U251 CNS) | growth (PC-3 prostate) | growth (SK-MEL-5 melanoma) | growth (UACC-62 melanoma) | growth (LOX IMVI melanoma) | growth (SK-MEL-28 melanoma) [%] | growth (SK-MEL-2 melanoma) | growth (EKVX NSCLC) | growth (SN12C renal) | growth (UO-31 renal) | growth (TK-10 renal) | growth (ACHN renal) | growth (CAKI-1 renal) | growth (CCRF-CEM leukemia) | growth (MOLT-4 leukemia) | growth (A498 renal)
c1cn2c(ccc3nc(-c4cn[nH]c4)c4c(c32)CCCC4)n1 | 35.1% | 62.4% | 40.5% | 75.5% | 56.1% | 48.3% | 87.6% | 33.5% | 79% | 66 | -5.11% (active) | 90.2% | 59.2% | 23% | 30.8% | 26.4% | 16.5% | 81.2% | 83.4% | 
Cn1ccnc1C(=O)/C=C/c1ccc(CNC(=O)c2c(F)c(F)c(F)c(F)c2F)cc1 | 11.8% | 14.7% | 96.3% | 42.2% | 45.6% | 35.2% | 75.7% | 54.9% | -66.4% (active) | 90.8 | 99.4% | 93.2% | 44.5% | 79.7% | 79.2% | 47.9% | 76% |  | 23% | 83.3%
CN(C)CCN(C)c1ccc2ncc(C#Cc3cncc(C(=O)Nc4ccc(CN5CCN(C)CC5)c(C(F)(F)F)c4)c3)n2n1 | -25.2% (active) | -66.1% (active) | 47.9% | -11.3% (active) | 64.1% | 65.2% | 96.4% | 93% | -89% (active) | 105 | 84.5% | 86.9% | 36.1% | 68.7% | 134% | 47.2% | 58.1% | 7.73% (active) | 3.55% (active) | 
CC1(C)CC[C@]2(C(=O)N3CCOCC3)CC[C@]3(C)C(=CC[C@@H]4[C@@]5(C)C/C(=C/c6ccco6)C(=O)C(C)(C)[C@@H]5CC[C@]43C)[C@@H]2C1 | 81.5% | 82.7% | 28.6% | 100% | 101% | 60.3% | 94.2% | 80.3% | 63.9% | 91.6 | 103% | 63.4% | 86% | 49.9% | 75.8% | 81.7% | 37% |  | 52.3% | 68.7%
CC(C)(O)c1cncc(-c2ccc3ncnc(NCc4ccccc4)c3c2)c1 | 103% | 96.7% | 31% | 91.8% | 109% | 84.1% | 87.6% | 84.3% | 57.2% | 88 | 107% | 32.7% | 57.6% | 37.1% | 42.8% | 66.4% | 42.6% |  | 98.6% | 5.8% (active)
COc1c(N2CC3CCCNC3C2)c(F)cc2c(=O)c(C(=O)N/N=C/c3ccc(F)cc3)cn(C3CC3)c12 (centres undefined) | 45.9% | 45.9% | 83.6% | 99.5% | 81.4% | 76.4% | 82.7% | 80.2% | 46.1% | 81 | 100% | 90% | 88.4% | 80.7% | 101% | 104% | 87.7% | 63.8% | 63.1% | 
N/C(=N\C(N)=N\c1nc2ccccc2s1)c1ccc2ccccc2c1 | 69% | 104% | 48.5% | 94.7% | 47.9% | 50.6% | 97.4% | 93.4% | -45.7% (active) | 95.5 | 97.7% | 47.9% | 75.3% | 23.4% | 126% | 78.4% | 36.4% |  | 60.6% | 96.9%
Nc1nc(Nc2ccccc2SSc2ccccc2Nc2nc(N)nc(-c3ccccc3)n2)nc(-c2ccccc2)n1 | 48.5% | 111% | 55.7% | 74.5% | -22.7% (active) | 42.9% | 89.2% | 76.3% | -34.3% (active) | 93.9 | 106% | 47.1% | 77.8% | -12.6% (active) | 101% | 55.8% | 25.2% |  | 50.7% | 78.7%
COc1cc(-c2nnc(SCc3ccc(O)c4ncccc34)n2-c2ccccc2)cc(OC)c1OC | 12.8% | 16.7% | -6.25% (active) | 9.25% (active) | 4.28% (active) | 15.4% | -62.4% (active) | -37.4% (active) | -22.2% (active) | 17.9 | 24.6% | 4.34% (active) | 8.79% (active) | -30.2% (active) | 15.2% | 4.84% (active) | 1.72% (active) | 5.95% (active) | 4.98% (active) | 
COc1ccc(/C=N/NC2=NC3C(S2)N(C)C(=O)N3C)cc1 (centres undefined) | 28.4% | 8.29% (active) | 8.09% (active) | 34.6% | 27.2% | 32.1% | 31.1% | 38.3% | 32.7% | 53.5 | 29.9% | 38.5% | 44.3% | 45% | 76.2% | 42.7% | 24% | 15.5% | 20.3% | 
C=CC(=O)N1CCC=C(c2cc3c(N[C@H](C)c4ccccc4)ncnc3[nH]2)C1 | 73.2% | 66.5% | 3.25% (active) | 77.1% | 84.2% | 68.9% | 85.7% | 68.5% | 57.5% | 91.6 | 89.7% | 28.1% | 29.3% | 20.5% | -5.86% (active) | 6.81% (active) | 14.4% |  | 93.4% | -27.8% (active)
COc1ccc(C2c3sc4c(C)cccc4c3Oc3nc(CC(=O)Nc4ccccc4)[nH]c(=O)c32)cc1 (centres undefined) | 51.9% | 94.1% | 39.4% | 89% | 106% | 83.1% | 76.9% | 63.2% | 48.5% | 76 | 92.8% | 47.1% | 79.1% | 46.7% | 141% | 92.9% | 46% |  | 101% | 70.6%
O=C(Nc1nc2ccc([N+](=O)[O-])cc2s1)Nc1ccccc1Br | 24.3% | 44.9% | 77.3% | 20.5% | 10.6% | 3.13% (active) | -3.21% (active) | 32.3% | 44.8% | 48.8 | 48.1% | 35.3% | 23.4% | 43.4% | 81.1% | 47.3% | 64.1% | 37.6% | 27.1% | 
O=C(Nc1ccc2c(ccn2Cc2ccccn2)c1)c1ccnnc1 | 111% | 103% | 56% | 102% | 108% | 91.4% | 98.9% | 86.3% | 101% | 108 | 102% | 75.6% | 70.2% | 58.8% | 60.2% | 97.3% | 65.9% |  | 115% | 56.8%
COc1ccc(-c2nn(-c3ccc(S(C)(=O)=O)cc3)cc2/C=N/O)cc1 | 103% | 106% | 127% | 105% | 106% | 102% | 98.7% | 96.6% | 102% | 96.1 | 109% | 104% | 98.9% | 97% | 124% | 95.3% | 111% | 99.6% | 103% | 
COc1ccc(N2CCN(C3=C(Cl)C(=O)C(C)=C(C)C3=O)CC2)cc1 | 110% | 120% | 107% | 99.1% | 100% | 92.3% | 97.6% | 88.5% | 91.4% | 118 | 106% | 116% | 99.3% | 91.4% | 123% | 104% | 91.9% | 26.1% | 53.7% | 

From PubChem BioAssay (NCI)
